Compound activity (PubChem BioAssay)
Hits are enriched below; roughly 0.24% of the tested compounds scored in any of these assays.
Bcl-XL Bim block: human Bim-Bcl-XL interaction inhibition | AID 1007 | inhibition, % at 10 µM | Bim peptide-Bcl-XL binding, bead flow cytometry, fluorescence | 190,000 compounds, 0.04% hits | Q07817
Target sequence (Q07817 whole entry, looked up): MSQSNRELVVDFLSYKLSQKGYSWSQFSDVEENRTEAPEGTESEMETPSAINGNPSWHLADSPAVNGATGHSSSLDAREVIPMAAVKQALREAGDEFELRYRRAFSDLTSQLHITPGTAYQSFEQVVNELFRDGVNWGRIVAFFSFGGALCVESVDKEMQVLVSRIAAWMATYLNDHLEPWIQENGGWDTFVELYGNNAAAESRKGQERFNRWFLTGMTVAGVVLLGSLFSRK
Bcl-2 Bim block: inhibitors of Bim-Bcl-2 interaction, human; P10415; Bead-based flow cytometry, Bim peptide-Bcl-2 binding; inhibition, % at 10 µM; 190,000 compounds, 0.06% hits; AID 950; in the data active means inhibition above about 40%
Target sequence (P10415 whole entry, looked up): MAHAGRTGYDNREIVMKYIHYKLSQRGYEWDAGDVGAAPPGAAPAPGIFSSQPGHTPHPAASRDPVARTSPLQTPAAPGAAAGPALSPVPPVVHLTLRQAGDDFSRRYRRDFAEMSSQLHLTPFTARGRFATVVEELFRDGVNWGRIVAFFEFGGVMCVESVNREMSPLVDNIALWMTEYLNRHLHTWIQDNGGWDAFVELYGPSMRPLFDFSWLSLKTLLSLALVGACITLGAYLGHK
Bim-Bcl-B: disrupts Bim peptide binding to human Bcl-B; inhibition, % at 10 µM; 190,000 compounds, 0.073% hits; AID 951; Q9HD36; bead-based flow cytometry
Bcl-W Bim block: inhibitors of Bim-Bcl-W interaction, human. bead-based flow cytometry, Bim peptide-Bcl-W binding. inhibition, % at 10 µM. 190,000 compounds, 0.02% hits;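 further: higher means less fluorescent Bim peptide bound to Bcl-W beads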
PKD1 kinase inh: PKD1 (human) kinase inhibition; PKD1 kinase fluorescence polarization assay; inhibition, % (no concentration beside the values); 200,000 compounds, 0.056% hits; AID 797; in the data active means inhibition above about 50%
Bfl-1 Bim block: human Bim-Bfl-1 interaction inhibition | 190,000 compounds, 0.12% hits | Bead-based flow cytometry, Bim-Bfl-1 binding inhibition | inhibition, % at 10 µM | Q16548
FP interf 140K: interferes with fluorescence polarization in PKD inhibitor counter-screen; shares compounds with PKD1 kinase inh; PKD1 FP assay interference counter-screen; inhibition, % at 10 µM; 85 tested, under 10 active; AID 1315; call rule not given here
Numbers stand for hits; 0 = inactive. Unless noted, no stated cut-off is given here; in the data, active means inhibition above about 40%.

SMILES | Bcl-XL Bim block | Bcl-2 Bim block | Bim-Bcl-B | Bcl-W Bim block | PKD1 kinase inh | Bfl-1 Bim block | others
COc1ccc(CN2C(=O)c3ccccc3C2C(=O)NC2CCC(C)CC2)c(OC)c1 (stereo unspecified) | 0 | 0 | 0 | 0 | 0 | 0
Cn1ccnc1Sc1nnnn1-c1ccccc1 | 0 | 0 | 0 | 0 | 0 | 0
COc1ccccc1-n1c(-c2cc(-c3ccc(F)cc3)n[nH]2)n[nH]c1=S | 0 | 44 | 0 | 47 | 0 | 0
COC(=O)c1cc(NS(=O)(=O)c2ccc(N3CCOCC3)c(N)c2)cc(C(=O)OC)c1 | 0 | 0 | 0 | 0 | 0 | 0
CN1/C(=C\C=C(/C#N)C(=O)Nc2ccc(Cl)cc2)C(C)(C)c2ccccc21 | 0 | 0 | 0 | 0 | 0 | 0
C=CCN(c1ccccc1Cl)S(=O)(=O)c1cccc(C(=O)OCC(=O)N(C)C2CCS(=O)(=O)C2)c1 (stereo unspecified) | 0 | 0 | 0 | 0 | 0 | 0
CCC[n+]1cn(/C(C(=S)Nc2cccc(Cl)c2C)=C(/[O-])c2ccc(OC)c(OC)c2)c2ccccc21 | 0 | 0 | 0 | 0 | 0 | 0
CCCNC(=O)CN(c1ccc(F)cc1)S(=O)(=O)c1ccc2c(c1)OCCO2 | 0 | 0 | 0 | 0 | 56 | 0 | FP interf 140K=0
Cc1cccc(N2C(S)=C(C#N)C(=O)NC2c2cccs2)c1 (stereo unspecified) | 0 | 0 | 0 | 0 | 0 | 42
COc1ccc(CCNC(=O)c2cc(-c3ccccn3)nc3c(Cl)cccc23)cc1OC | 56 | 41 | 53 | 0 | 0 | 0
CCC(CC)C(=O)Nc1cccc(C(=O)Nc2ccc(S(=O)(=O)Nc3ccc(C)cc3)cc2)c1 | 0 | 0 | 0 | 0 | 0 | 0
CCOc1ccccc1/C=C(/NC(=O)c1ccccc1)C(=O)NC(C)c1ccccc1 (stereo unspecified) | 0 | 0 | 0 | 0 | 0 | 0
O=C1c2ccccc2-c2onc3ccc(NCc4ccco4)c1c23 | 76 | 48 | 41 | 70 | 60 | 40 | FP interf 140K=0
CN1/C(=C\C(=O)Nc2ccc(Cl)cc2)C(C)(C)c2ccccc21 | 40 | 0 | 0 | 0 | 0 | 0
COc1ccc2nc3sc(C(=O)NCCCN4CCc5ccccc5C4)cc3cc2c1 | 0 | 0 | 0 | 0 | 56 | 0 | FP interf 140K=0
COC(=O)c1cccc2c1-c1ccccc1/C2=N/O | 0 | 0 | 0 | 0 | 70 | 0 | FP interf 140K=0
CC1=CC(=O)c2c(O)ccc(O)c2C1=O | 0 | 0 | 0 | 45 | 0 | 66
CC(=O)N1CCN(C(=O)c2ccc(-n3c(C)ccc3C)cc2)CC1 | 0 | 0 | 41 | 0 | 0 | 0
CCOc1cccc(C2C(C(=O)c3ccc(C)o3)=C(O)C(=O)N2c2nccs2)c1 (stereo unspecified) | 0 | 0 | 0 | 0 | 88 | 0 | FP interf 140K=71
COc1ccc(C2CC(c3ccccc3)=NN2C(=O)COC(=O)c2nc3nc(C)cc(C)n3n2)cc1 (stereo unspecified) | 0 | 0 | 0 | 0 | 0 | 0
Cc1ccc(NC(=O)CC2S/C(=N/N=C/c3c[nH]c4ccccc34)NC2=O)cc1 (stereo unspecified) | 0 | 0 | 0 | 0 | 0 | 42
CCN1/C(=C/C=C/c2oc3ccc4ccccc4c3[n+]2CC)Oc2ccc3ccccc3c21 | 45 | 0 | 0 | 0 | 0 | 0
CN(CCN1CCOCC1)Cc1nc(-c2ccccc2)no1 | 0 | 0 | 0 | 0 | 0 | 0
CCN1/C(=C/C(C)=O)Sc2ccc(OC)cc21 | 0 | 0 | 0 | 0 | 78 | 0 | FP interf 140K=0
COc1cc(OC)c(OC)cc1CNCCSc1nnnn1C | 0 | 0 | 0 | 0 | 0 | 0
SMILES | Bcl-XL Bim block | Bcl-2 Bim block | Bim-Bcl-B | Bcl-W Bim block | PKD1 kinase inh | Bfl-1 Bim block | others
Cc1noc(C)c1COC(=O)c1cccnc1Cl | 0 | 0 | 0 | 0 | 0 | 0
O=C1C(=O)c2ccc(-c3ccccc3)cc2-c2ccccc21 | 0 | 0 | 0 | 0 | 0 | 41
CCOc1cc(C=O)cc(Br)c1OCC(N)=O | 0 | 0 | 0 | 0 | 0 | 0
O=C(COc1cccnc1[N+](=O)[O-])NCCc1ccc(F)cc1 | 0 | 0 | 0 | 0 | 0 | 0
Cc1ccc(CNc2ccc3c(c2)OCO3)cc1 | 0 | 0 | 0 | 0 | 0 | 40
CCOC(=O)C(C)Oc1ccc(OCc2ccccc2)cc1 (stereo unspecified) | 0 | 0 | 0 | 0 | 0 | 0
N#Cc1c(-n2ccnc2)cccc1-n1ccnc1 | 0 | 0 | 0 | 0 | 0 | 0
Cc1ccc2cc(C)c(Sc3nnnn3-c3ccccc3)nc2c1 | 42 | 0 | 0 | 0 | 0 | 40
Cc1ccc(Oc2ncccc2C(=O)NC2CCSC2=O)cc1 (stereo unspecified) | 0 | 0 | 0 | 0 | 0 | 0
